Experimental data as given in PubChem BioAssay (Tox21).
A number with no mark means an inactive call. Active and inactive are the calls of the source. Calls come from the whole dose curve; as a rule, active = well fitted curve in the direction sought with a large enough effect in the repeat runs; inconclusive = weak or mixed curves; inactive = flat fitted curve, though single readings scatter.

Test: qHTS assay to test for compound auto fluorescence at 590 nm (red) in HEK293 cell free culture (AID 720683)
Conditions: cell-free medium autofluorescence, Ex540/Em590 red; series mostly up to 91.3 µM
Description: U.S. Tox21 Program National Center for Advancing Translational Sciences [NCATS] NIH Chemical Genomics Center [NCGC] U.S. Environmental Protection Agency [EPA] National Institutes of Environmental Health Sciences [NIEHS] National Toxicology Program [NTP] U.S. Food and Drug Administration [FDA] Tox21 Assay Overview: Compound auto fluorescence often interferes with screening of the compound library against various biological targets and signaling pathways. Some of these compounds may have fluorophoric properties. Such properties may interfere with the assay outputs resulting in false positives and/or negatives. To decrease such complications and ensure the compound activities are relevant in terms of biological response, the Tox21 10K compound library was screened for auto fluorescence. From the fluorophores used as reporter signals in our screening assays, the auto fluorescence equivalencies of compounds against three fluorophores have been evaluated: Triamterene, Fluorescein and Rose Bengal sodium for blue, green and red fluorescence, respectively. The fluorescence intensities were measured using Excitation/Emission wavelengths at 405/460nm, 485/535nm and 540/590nm for blue, green and red labels, respectively. This assay includes the red fluorescence data.
Tox21 Assay Protocol Summary: 5 uL of culture medium (DMEM containing 10% FBS) per well was dispensed into black wall/clear bottom 1536-well plates using a Multidrop Combi Dispenser (ThermoFisher Scientific, Waltham, MA). After 23 nL compound or DMSO vehicle was transferred into assay plate by a pintool work station (Kalypsys, San Diego, CA), fluorescence intensities in the assay plates were measured by an Envision (PerkinElmer, Shelton, CT) plate reader using three labels for measuring blue, green and red fluorescence at […] 460, 535 and 590nm respectively.
% is set by controls: 0 for no effect and ±100 for the full control effect.

Compound	outcome	fluorescence, % of fluorescent control
CC(C)c1ccc(C#N)cc1	inactive	–
CCN(Cc1cccc(S(=O)(=O)O)c1)c1ccc(C(=C2C=CC(=[N+](CC)Cc3cccc(S(=O)(=O)O)c3)C=C2)c2ccc(O)cc2S(=O)(=O)[O-])cc1	inactive	–
CC(=O)NNC(C)=O	inactive	–
CCO[Si](C)(CCCOCC1CO1)OCC (stereo not given)	inactive	–
COc1ccc(-c2cc(=S)ss2)cc1	inactive	–
O=C(/C=C/c1ccc([N+](=O)[O-])cc1)c1ccccc1	inactive	–
O=C(O)CO	inactive	–
CC(O)Cn1cnc2c1c(=O)n(C)c(=O)n2C (stereo not given)	–	0.243% [at 18.6 µM]
CCSC(=O)N(CC)CC	inactive	–
CCCCCCCCCCCCCOS(=O)(=O)O	inactive	–
CCNc1nc(N)nc(Cl)n1	inactive	–
C[C@@H]1C[C@H]2[C@@H]3CCC4=CC(=O)C=C[C@]4(C)[C@@]3(F)[C@@H](O)C[C@]2(C)[C@@]1(O)C(=O)COP(=O)(O)O	inactive	–
Cc1ccc2c(c1)CCCN2	inactive	–
CC1CCCC(=O)C1=O (stereo not given)	inactive	–
CCCCCCCC/C=C\CCCCCCCC(=O)OCCO	inactive	–
C1CCCCC1	inactive	–
CC/C=C\C/C=C\C/C=C\CCCCCCCC(=O)OCC	inactive	–
CC(CN(CCN(CC(C)OCCO)CC(C)OCCO)CC(C)OCCO)OCCO (stereo not given)	inactive	–
COC(CC(C)CCCC(C)(C)O)OC (stereo not given)	inactive	–
Cc1c(C2(c3cc(Br)c(O)c(Br)c3C)OS(=O)(=O)c3ccccc32)cc(Br)c(O)c1Br	inactive	–

Compound	outcome	fluorescence, % of fluorescent control
COc1cc(OC)c2ccc(=O)oc2c1	inactive	–
CCCCCCCCCCCCCCCCCC(=O)OCC(CC)CCCC (stereo not given)	inactive	–
O=C(O)CCS	inactive	–
CCCCCCCCCCCSCC(=O)O	inactive	–
CN=C(N)NC(=O)Nc1c(C)cccc1C	inactive	–
Cc1ccc(N(CC2=NCCN2)c2cccc(O)c2)cc1	inactive	–
CCCCCCCCCCCCCOC(=O)CCSCCC(=O)OCCCCCCCCCCCCC	–	0.0989% [at 18.6 µM]
CC1=CC[C@@]23C[C@@H]1C(C)(C)[C@@H]2CC[C@H]3C	inactive	–
O=C1c2ccccc2C(=O)c2c(O)ccc(O)c21	inactive	–
O=C1OC(=O)c2c(Br)c(Br)c(Br)c(Br)c21	inactive	–
O=C(O)c1ccc(O)cc1O	inactive	–
COc1ccc(C)cc1	inactive	–
CCCCCCOC(=O)CCCCC	inactive	–
COc1ccc2nc(S(=O)Cc3ncc(C)c(OC)c3C)[nH]c2c1 (stereo not given)	inactive	–
N[C@@H](Cc1cc(I)c(O)c(I)c1)C(=O)O	inactive	–
CCc1ccc(C)cc1	inactive	–
Nc1ccc(F)cc1	inactive	–
CCN(CC)C(=O)/C(C#N)=C/c1cc(O)c(O)c([N+](=O)[O-])c1	inactive	–
CCCCCCCCCCCC(=O)OCC(O)CO (stereo not given)	inactive	–
CC(C)(C)C1(CCc2ccc(Cl)cc2)CO1 (stereo not given)	inactive	–
